# Tau fluor counter: counter-screen for tau fibril formation inhibitors. tau K18 P301L Alexa594 fluorescence, heparin fibrillization. Potency, µM (series often up to 57.7 µM), for inactives: at the highest dose activity change, negative = decrease. hit rate 0.93% among 280,000; also: potency is read from the fitted curve at half-maximal effect; nearly all actives have a fitted effect of over 55% in size
#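 Human tau K18 P301L (15 uM unlabeled, 0.24 uM Alexa 594-labeled) in 100 mM sodium acetate pH 7 with 20 uM heparin, 6 hr at 37 C. ThT 30 uM added, 1 hr ambient; Alexa 594 FP and total fluorescence read at 555/632 nm.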
# Tau fibril ThT: inhibitors of human tau fibril formation, thioflavin T binding | Potency, µM (titrated, usually from 57.4 µM), inactives show top-dose activity, negative = inhibition, actives largely listed as inhibitors | P10636 | hit rate 2.1% among 270,000 | recombinant tau K18 P301L (four-repeat tau fragment), heparin-induced fibrillization, ThT fluorescence; also: potency is read from the fitted curve at half-maximal effect; nearly all actives have a fitted effect of over 55% in size
# Target sequence (P10636 561-689 P618L limits assumed): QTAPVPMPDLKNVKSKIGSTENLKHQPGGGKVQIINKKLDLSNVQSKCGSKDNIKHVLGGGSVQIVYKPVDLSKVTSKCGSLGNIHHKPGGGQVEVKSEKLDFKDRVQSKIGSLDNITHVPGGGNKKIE
#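 Recombinant human tau K18 fragment […] carrying P301L, 15 uM unlabeled plus 0.24 uM Alexa 594-labeled, was fibrillized with 20 uM heparin in 100 mM sodium acetate pH 7 for 6 hr at 37 C; 30 uM ThT fluorescence read after 1 hr.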
# Tau fibril FP: blocks human tau fibril formation measured by polarization | AID 1468 | P10636 | hit rate 0.39% among 280,000 | Potency, µM (doses to about 57.7 µM), inactives show top-dose activity, negative = inhibition, most hits filed as inhibitors | K18 P301L tau heparin fibrillization, Alexa594 FP, 6 h; also: potency is read from the fitted curve at half-maximal effect; nearly all actives have a fitted effect of over 55% in size
#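 Human tau K18 […] P301L fragment, 15 uM unlabeled plus 0.24 uM Alexa 594-labeled tau (final), with compound and 20 uM heparin in 100 mM sodium acetate pH 7; 6 hr at 37 C, then Alexa 594 FP read.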
# Sfp inh: inhibitors of Bacillus subtilis Sfp phosphopantetheinyl transferase. Q9F4F7. Biochemical Sfp PPTase activity, qHTS. Potency, µM, for the others: largest response in the series, negative = inhibition, most hits filed as inhibitors. hit rate 3.5% among 310,000;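 also: the enzyme is Sfp with the accession as filed and its product quenches rhodamine fluorescence; potency is read from the fitted curve at half-maximal effect; 0% = enzyme reaction without inhibitor and -100% = no enzyme wells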
#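 Sfp 15 nM + cpd, 15 min RT; start w/ rhodamine-CoA 5 uM, BHQ-2-YbbR 12.5 uM (final); 50 mM Hepes pH 7.6, 10 mM MgCl2, 0.01% NP-40, 0.01% BSA; read 525/598 nm at 0 and 30 min.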
# G9a inh: inhibitors of human histone lysine methyltransferase G9a. AID 504332. hit rate 8.8% among 350,000. Q96KQ7. G9a H3K9 monomethylation, AlphaScreen, 2 h. Potency, µM (top dose mostly 102 µM), inactives show at the highest dose activity, negative = inhibition, hits mostly inhibitors; also: potency is read from the fitted curve at half-maximal effect; nearly all actives have a fitted effect of over 75% in size
# Target sequence (Q96KQ7 913-1193 limits assumed): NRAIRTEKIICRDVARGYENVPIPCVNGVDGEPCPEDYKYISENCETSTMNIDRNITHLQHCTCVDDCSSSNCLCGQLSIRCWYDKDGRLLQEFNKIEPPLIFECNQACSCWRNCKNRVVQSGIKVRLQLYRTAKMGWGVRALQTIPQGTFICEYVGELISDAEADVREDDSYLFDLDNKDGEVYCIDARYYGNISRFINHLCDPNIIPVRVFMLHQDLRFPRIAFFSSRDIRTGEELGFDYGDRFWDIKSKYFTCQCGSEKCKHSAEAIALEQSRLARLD
#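 Quantitative HTS format: methyltransferase activity on a biotin-tagged H3K9 peptide is measured by AlphaScreen, using a rabbit anti-monomethyl-H3K9 antibody with streptavidin donor and anti-IgG acceptor beads. Final levels are 20 nM enzyme, 500 nM peptide, 20 uM SAM; 2 h RT.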
# Coupling enz: coupling enzyme interference in Giardia aldolase counter-screen; AID 2472; hit rate 0.67% among 290,000; coupling enzyme system counterscreen, AmpLite Red fluorescence; activity change, negative = inhibition, % at 58.2 µM, hits read low; in the data active = activity change below about -30%
#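 Counterscreen lacking aldolase: glyceraldehyde-3-phosphate coupling-enzyme reagent preincubated 10 min at RT with compound (at 57.5 uM final), then substrate/coupling system with AmpLite Red added; fluorescence read at 525/598 nm after 20 min RT.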
# Numbers without * were called inactive; ? = inconclusive; nt = no result given; ! = not active in a repeat; [ ] = dose if it differs, or a comment. Rows were chosen to be rich in hits. Some 11% of all compounds tested hit in one or more screens of this group. Unless noted, calls follow the shape of the dose curve; as a rule, active = well fitted curve in the direction sought with a large enough effect; inconclusive = small, poorly fitted or top-dose-only effect, or another doubt; inactive = no such curve, though single readings can be large; an effect the other way counts as inactive or inconclusive. Unless noted, % is scaled to controls: 0 for no effect and ±100 for the full control effect.
SMILES,Tau fluor counter,Tau fibril ThT,Tau fibril FP,Sfp inh,G9a inh,Coupling enz
CC(CCC(=O)O)C1CCC2C3CC[C@@H]4CCCC[C@@]4(C)C3CC[C@@]12C (some centres undefined),-4%,-12%,5%,11%,nt,13
CN(Cc1cccs1)C(=O)CN1CCN(S(=O)(=O)c2ccc3c(c2)OCCCO3)CC1,nt,nt,nt,nt,45µM*,nt
CCOc1ccc(N(C)C(=O)C2CCN(S(=O)(=O)c3c(C)noc3/C=C/c3ccc(C)cc3)CC2)cc1,-7%,?,-6%,nt,-36%[59 µM],nt
C/C(=N/NS(=O)(=O)c1ccc(C)c(C)c1)c1ccncc1,nt,nt,nt,11%,-11%[0.501 µM],nt
COc1ccc(NC(C)=O)cc1NC(C)c1nc2sc(C)c(C)c2c(=O)[nH]1 (centres undefined),-20%,?,8%,?,?,-28
O=C(CSc1nccn1-c1ncc(C(F)(F)F)cc1Cl)c1ccc(Br)cc1,-23%,14µM*,?,0%,?,-1
Cc1cc(C)nc(SCc2csc(N)n2)n1,-6%,-10%,-3%,35µM*,50µM*,1
COc1ccc(C2CC(c3ccccc3)=NN2c2ccc(/C=N/NC(=O)c3ccncc3)cc2)cc1 (centres undefined),13µM*[quencher],?,?,24%,39%[59 µM],0
O=C(NN1C(=O)/C(=C/c2ccc(O)c(O)c2)SC1=S)c1ccccc1,nt,nt,nt,-26%,6.3µM*,-4
COc1ccccc1NC(=O)C(=O)c1cc(C)n(-c2cc(C)cc(C)c2)c1C,-11%,1%,-2%,nt,-27%[59 µM],nt
COc1ccc(-c2cc(C(F)(F)F)n3nc(C)c(-c4ccccc4)c3n2)cc1OC,-9%,-10%,-2%,nt,8%[59 µM],nt
O=S(=O)(Nc1ccc(N2CCCCC2)cc1)c1ccc(F)cc1,?,?,?,0%,nt,-2
CCOc1ccc(CN2CCNC(=O)C2CC(=O)NCCN2CCOC2=O)cc1 (centres undefined),nt,nt,nt,0%,nt,nt
Cc1cccc(Nc2nc(-c3ccc(O)c(O)c3)cs2)n1,nt,nt,nt,-12%,40µM*,-6
O=C1C(Cc2ccccc2O)NC(=S)N1c1ccccc1 (centres undefined),2%,-1%,1%,16%,-1%[59 µM],-1
N#C/C(=C(/O)COc1ccccc1)c1nc2ccccc2s1,-18%,?,4%,9%,?,10
Cc1nc2ccccc2c(=O)n1/N=C/c1ccccc1F,nt,nt,nt,12%,-1%,2
CCOC(=O)c1c(NC(C)=O)sc2c1CCC(C=O)=C2Sc1ccccc1,?,14µM*,?,50µM*,?,0
NC(=O)CC[C@@H]1NC(=O)[C@@H]2CCCN2C(=O)c2cc([N+](=O)[O-])cc(I)c2NCCCC[C@@H](C(=O)NC(CC(=O)O)C(N)=O)NC1=O (some centres undefined),-2%,-9%,-2%,17%,56µM*,0
Cc1ccc(-c2cc(C(=O)N(Cc3ccccc3)Cc3ccco3)no2)cc1F,-8%,-7%,-3%,nt,?,nt
COc1ccc(NC(=O)C(=O)N/N=C/c2cc(C)n(-c3cccc(Cl)c3Cl)c2C)c(OC)c1,-9%,-9%,-3%,8%,?,-5
Fc1ccc(-n2[nH]nnc2=S)cc1N1CCCC1,-6%,-8%,-2%,79µM*,?,9
O=[N+]([O-])c1cc2c(cc1CN1CCN(CCOCCO)CC1)OCO2,nt,nt,nt,79µM*,79µM*,-4
COC(=O)c1cc2c(ccn2-c2ccc(F)cc2)n1CC(C)C,-4%,0%,-3%,-16%,45µM*,nt
CCC(=O)N1CCc2cc(S(=O)(=O)NCCC(=O)NC(C)c3ccccc3)ccc21 (centres undefined),-10%,-5%,-7%,nt,1%[59 µM],nt
COc1ccccc1NC(=O)C(=N\O)/C(C)=N/O,1%,-2%,-1%,7%,10µM*,0
CCCCn1c(Cc2ccccc2)n[nH]c1=S,7%,-3%,1%,?,13µM*,2
CCCCc1ccc(C2C(C#N)=C(N)SC(N)=C2C#N)s1,25µM*[quencher],25µM*,?,56µM*,?,-26
Fc1cccc(CSc2ccc(-c3ccc4c(c3)OCO4)nn2)c1,-20%,?,-10%,-16%,-10%,-1
O=C(NCCc1ccc(Cl)cc1)c1cccn1-c1nnc(N2CCCC2)s1,-19%,-7%,-1%,nt,-4%[59 µM],nt
